Values joined by “and” are separate entries in the source; they are usually repeats but may differ in a detail not shown here. Equal values may be shown once. Compounds without any hit were thinned out: in the full panel of roughly 83,000, 20% have a hit.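 Testing used 96-well plates and a 48-hour single-concentration exposure. Example: -40 means 40% of the starting cells died.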 Active and inactive are the calls of the source. The calls were made as follows: active = growth percent below 10; inactive = the rest.
Experiments:
Test in all cases: NCI-60 one-dose screen, 48 h (100 = growth as untreated, 0 = no growth, -100 = all killed)
Conditions in all cases: 10 µM unless noted
NCI-H23 lung = test system: NCI-H23 lung
NCI-H226 lung = test system: NCI-H226 lung
NCI-H322M lung = test system: NCI-H322M lung
HOP-62 NSCLC = test system: HOP-62 NSCLC
NCI-H460 lung = test system: NCI-H460 lung
HOP-92 NSCLC = test system: HOP-92 NSCLC
NCI-H522 lung = test system: NCI-H522 lung
A549/ATCC NSCLC = test system: A549/ATCC NSCLC
786-0 renal = test system: 786-0 renal
COLO 205 colon = test system: COLO 205 colon

Measured: growth

COc1ccc(/C=C(\C#N)c2cc3ccccc3[nH]2)cc1
inactive: NCI-H23 lung 33.2% | NCI-H226 lung 88% | NCI-H322M lung 49.9% | HOP-62 NSCLC 33.2% | NCI-H460 lung 12.7% | HOP-92 NSCLC 44% | A549/ATCC NSCLC 37.5% | 786-0 renal 42.1%
active: NCI-H522 lung 6.84% | COLO 205 colon 9.11%

Cc1ccc(NC(=O)N/C(N)=N/c2nc(=O)c3ccccc3s2)cc1
inactive: NCI-H23 lung 94.1% | NCI-H226 lung 91.3% | NCI-H322M lung 93.9% | HOP-62 NSCLC 91.7% | NCI-H460 lung 88.8% | HOP-92 NSCLC 86.4% | NCI-H522 lung 95.3% | A549/ATCC NSCLC 103% | 786-0 renal 98.6% | COLO 205 colon 103%

CC12CCC(C(=O)CC1=O)C2(C)C (stereo not given)
inactive: NCI-H23 lung 108% and 97.9% | NCI-H226 lung 95.8% | NCI-H322M lung 112% and 97.3% | HOP-62 NSCLC 110% | NCI-H460 lung 104% and 114% | HOP-92 NSCLC 102% and 94.9% | NCI-H522 lung 103% and 153% | A549/ATCC NSCLC 101% and 103% | 786-0 renal 104% and 96.6% | COLO 205 colon 114% and 110%

CC/C(=C(/c1ccc(Cl)cc1)c1ccc(OCCN2CCOCC2)cc1)c1ccccc1
inactive: NCI-H23 lung 87.5% | NCI-H226 lung 108% | NCI-H322M lung 104% | HOP-62 NSCLC 106% | NCI-H460 lung 96.1% | HOP-92 NSCLC 98.4% | NCI-H522 lung 88.6% | A549/ATCC NSCLC 89.9% | 786-0 renal 103% | COLO 205 colon 99.8%

COc1ccc(C(c2cc(OC)c(OC)c(OC)c2)n2ccnc2)cc1O (stereo not given)
active: NCI-H460 lung 6.11% | COLO 205 colon -9.99%
inactive: NCI-H23 lung 38.9% | NCI-H226 lung 68.7% | NCI-H322M lung 48.2% | HOP-62 NSCLC 29.5% | HOP-92 NSCLC 25.8% | NCI-H522 lung 12.1% | A549/ATCC NSCLC 12.8% | 786-0 renal 20%

COc1ccc(CN2CCc3c(Cl)nc(N)nc3C2=O)c(OC)c1
active: NCI-H23 lung -62.1% [100 µM] | NCI-H226 lung 5.05% [100 µM] | NCI-H460 lung 1.6% [100 µM] | HOP-92 NSCLC -15.2% [100 µM] | COLO 205 colon -48.6% [100 µM]
inactive: NCI-H322M lung 14.9% [100 µM] | HOP-62 NSCLC 40% [100 µM] | NCI-H522 lung 15.7% [100 µM] | A549/ATCC NSCLC 35.4% [100 µM] | 786-0 renal 19.6% [100 µM]

Cc1ccc(/C=C(\C#N)c2cc3ccccc3[nH]2)cc1
inactive: NCI-H23 lung 66% | NCI-H226 lung 95.3% | NCI-H322M lung 87.7% | HOP-62 NSCLC 49.5% | NCI-H460 lung 30.6% | HOP-92 NSCLC 51.1% | NCI-H522 lung 13.7% | A549/ATCC NSCLC 49% | 786-0 renal 72.7% | COLO 205 colon 32.4%

CC1=CC=C(NC(=O)/C=C/c2ccccc2)CC1Nc1nccc(-c2cccnc2)n1 (stereo not given)
inactive: NCI-H23 lung 69% | NCI-H226 lung 66% | NCI-H322M lung 67.2% | HOP-62 NSCLC 54.8% | NCI-H460 lung 66.9% | HOP-92 NSCLC 60.3% | NCI-H522 lung 69% | A549/ATCC NSCLC 42.4% | 786-0 renal 15.9% | COLO 205 colon 26.7%

COc1cc(/C=C2\CCC/C(=C\c3cc(CN4CCCC4)c(O)c(OC)c3)C2=O)cc(CN2CCCC2)c1O
active: NCI-H460 lung 6.28% | 786-0 renal -4.39% | COLO 205 colon -45.7%
inactive: NCI-H23 lung 38.4% | NCI-H226 lung 75.1% | NCI-H322M lung 44.3% | HOP-62 NSCLC 102% | HOP-92 NSCLC 10.5% | NCI-H522 lung 46.1% | A549/ATCC NSCLC 43.7%

CCCc1cc(C(N)=S)ccn1
inactive: NCI-H23 lung 108% | NCI-H226 lung 100% | NCI-H322M lung 101% | HOP-62 NSCLC 106% | NCI-H460 lung 111% | HOP-92 NSCLC 95.1% | NCI-H522 lung 93.6% | A549/ATCC NSCLC 103% | 786-0 renal 95.6% | COLO 205 colon 107%

O=C(Nc1ncc(Cc2cccc(C(F)(F)F)c2)s1)c1ccc(-n2cnnn2)cc1
inactive: NCI-H23 lung 55% | NCI-H226 lung 69.3% | NCI-H322M lung 86.1% | HOP-62 NSCLC 104% | NCI-H460 lung 30.5% | HOP-92 NSCLC 86.2% | NCI-H522 lung 54.5% | A549/ATCC NSCLC 34.4% | 786-0 renal 66.1% | COLO 205 colon 121%

COc1cc(OC)cc(-c2ccc(-c3ccc(C(=N)N)cn3)s2)c1
active: NCI-H460 lung 4.75%
inactive: NCI-H23 lung 94.6% | NCI-H226 lung 70% | NCI-H322M lung 89.2% | HOP-62 NSCLC 86% | HOP-92 NSCLC 86.6% | NCI-H522 lung 78.7% | A549/ATCC NSCLC 63.2% | 786-0 renal 74.3% | COLO 205 colon 49.4%

Clc1ccc(CNc2ccc3nc(CCC4CCCCC4)[nH]c3c2)cc1
inactive: NCI-H23 lung 66.4% | NCI-H226 lung 71.4% | NCI-H322M lung 87.9% | HOP-62 NSCLC 79% | NCI-H460 lung 60.6% | HOP-92 NSCLC 28.8% | NCI-H522 lung 54.8% | A549/ATCC NSCLC 59.8% | 786-0 renal 58.9%
active: COLO 205 colon -63.3%

OCCN1CCN(c2cc(-c3cccc(OC(F)(F)F)c3)nc3ccc(N4CCCC4)cc23)CC1
active: COLO 205 colon -18.8%
inactive: NCI-H23 lung 74.4% | NCI-H226 lung 70.1% | NCI-H322M lung 80% | HOP-62 NSCLC 48.4% | NCI-H460 lung 11.3% | HOP-92 NSCLC 34.1% | NCI-H522 lung 66.4% | A549/ATCC NSCLC 36.2% | 786-0 renal 63.1%

COC1=CC(c2ccc[nH]2)=N/C1=C\c1[nH]c(C)c(C(=O)Oc2ccccc2)c1C
active: NCI-H23 lung -32.9% | NCI-H226 lung -39.8% | NCI-H322M lung -13.1% | HOP-62 NSCLC -22.2% | NCI-H460 lung -31.2% | HOP-92 NSCLC -35.4% | NCI-H522 lung -64% | A549/ATCC NSCLC -44.1% | 786-0 renal -44.1% | COLO 205 colon -81.4%

Source: PubChem BioAssay (NCI)
